Measured values as given in ChEMBL document CHEMBL1961873, “Compounds: GSK PKIS; Assays: Nanosyn kinase panel” (2012).

What was measured:
[1] = target: High affinity nerve growth factor receptor (Homo sapiens) (UniProt P04629); details: at 1 µM;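 note: each value is the mean percent inhibition of TRKA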
[2] = target: BDNF/NT-3 growth factors receptor (Homo sapiens) (UniProt Q16620); details: at 0.1 µM
[3] = target: BDNF/NT-3 growth factors receptor (Homo sapiens) (UniProt Q16620); details: at 1 µM
[4] = target: NT-3 growth factor receptor (Homo sapiens) (UniProt Q16288); details: at 0.1 µM
[5] = target: NT-3 growth factor receptor (Homo sapiens) (UniProt Q16288); details: at 1 µM
[6] = target: T1, Tyrosine-protein kinase TXK (Homo sapiens) (UniProt P42681); details: at 0.1 µM
T1 sequence (whole entry): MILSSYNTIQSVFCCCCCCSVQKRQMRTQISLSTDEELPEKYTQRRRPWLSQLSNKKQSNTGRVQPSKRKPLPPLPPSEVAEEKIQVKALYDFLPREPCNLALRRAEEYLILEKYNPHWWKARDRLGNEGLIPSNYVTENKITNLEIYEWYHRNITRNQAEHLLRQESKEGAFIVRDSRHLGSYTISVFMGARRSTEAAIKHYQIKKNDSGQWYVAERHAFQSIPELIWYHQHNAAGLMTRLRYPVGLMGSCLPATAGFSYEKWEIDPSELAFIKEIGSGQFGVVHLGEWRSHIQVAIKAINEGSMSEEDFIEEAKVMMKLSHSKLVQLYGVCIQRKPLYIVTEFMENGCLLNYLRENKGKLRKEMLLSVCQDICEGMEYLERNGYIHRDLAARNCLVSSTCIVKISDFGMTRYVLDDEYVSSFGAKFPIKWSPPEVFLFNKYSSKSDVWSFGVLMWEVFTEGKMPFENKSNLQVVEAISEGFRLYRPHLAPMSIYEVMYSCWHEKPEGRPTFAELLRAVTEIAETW

[7] = target: T1, Tyrosine-protein kinase TXK (Homo sapiens); details: at 1 µM
[8] = target: Non-receptor tyrosine-protein kinase TYK2 (Homo sapiens) (UniProt P29597); details: at 0.1 µM;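 note: each value is a mean of the inhibition readings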
[9] = target: T2, Dual specificity protein kinase TTK (Homo sapiens) (UniProt P33981); details: at 1 µM;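 note: reported figures are mean TTK inhibition at 1 µM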
T2 sequence (whole entry): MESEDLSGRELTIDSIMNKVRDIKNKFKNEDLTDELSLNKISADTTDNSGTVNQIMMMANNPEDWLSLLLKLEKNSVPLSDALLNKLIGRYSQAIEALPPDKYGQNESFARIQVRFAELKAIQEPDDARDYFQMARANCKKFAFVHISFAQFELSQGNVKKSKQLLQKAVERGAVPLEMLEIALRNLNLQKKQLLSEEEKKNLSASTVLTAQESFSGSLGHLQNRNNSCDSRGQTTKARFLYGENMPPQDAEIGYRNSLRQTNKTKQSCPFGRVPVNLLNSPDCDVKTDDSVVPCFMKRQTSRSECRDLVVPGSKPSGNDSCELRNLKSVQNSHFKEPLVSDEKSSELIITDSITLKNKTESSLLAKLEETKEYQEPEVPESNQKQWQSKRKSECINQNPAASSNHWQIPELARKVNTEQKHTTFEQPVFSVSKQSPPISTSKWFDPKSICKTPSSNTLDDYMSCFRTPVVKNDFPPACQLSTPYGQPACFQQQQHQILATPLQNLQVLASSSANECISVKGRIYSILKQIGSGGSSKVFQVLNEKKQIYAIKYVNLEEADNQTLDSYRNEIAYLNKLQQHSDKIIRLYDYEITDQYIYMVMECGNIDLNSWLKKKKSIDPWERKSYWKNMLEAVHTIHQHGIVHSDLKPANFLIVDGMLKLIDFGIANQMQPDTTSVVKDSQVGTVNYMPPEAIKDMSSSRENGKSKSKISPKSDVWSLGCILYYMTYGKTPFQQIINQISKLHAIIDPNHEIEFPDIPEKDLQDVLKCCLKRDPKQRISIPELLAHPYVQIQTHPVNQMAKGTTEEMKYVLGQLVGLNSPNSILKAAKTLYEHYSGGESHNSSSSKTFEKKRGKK

[10] = target: T3, Aurora kinase A (Homo sapiens) (UniProt O14965); details: at 0.1 µM
T3 sequence (whole entry): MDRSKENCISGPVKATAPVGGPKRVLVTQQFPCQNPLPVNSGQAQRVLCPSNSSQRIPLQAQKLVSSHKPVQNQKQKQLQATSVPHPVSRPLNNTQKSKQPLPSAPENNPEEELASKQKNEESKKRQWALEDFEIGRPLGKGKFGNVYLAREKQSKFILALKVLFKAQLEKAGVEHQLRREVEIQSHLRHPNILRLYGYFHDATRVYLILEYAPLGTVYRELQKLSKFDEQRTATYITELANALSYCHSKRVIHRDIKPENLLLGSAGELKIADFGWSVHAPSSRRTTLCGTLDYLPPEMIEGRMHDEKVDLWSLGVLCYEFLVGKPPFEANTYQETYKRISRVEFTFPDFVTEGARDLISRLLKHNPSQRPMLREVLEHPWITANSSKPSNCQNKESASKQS

[11] = target: T3, Aurora kinase A (Homo sapiens); details: at 1 µM
[12] = target: Aurora kinase B (Homo sapiens) (UniProt Q96GD4); details: at 0.1 µM
[13] = target: Aurora kinase B (Homo sapiens) (UniProt Q96GD4); details: at 1 µM
[14] = target: T4, Aurora kinase C (Homo sapiens) (UniProt Q9UQB9); details: at 0.1 µM
T4 sequence (whole entry): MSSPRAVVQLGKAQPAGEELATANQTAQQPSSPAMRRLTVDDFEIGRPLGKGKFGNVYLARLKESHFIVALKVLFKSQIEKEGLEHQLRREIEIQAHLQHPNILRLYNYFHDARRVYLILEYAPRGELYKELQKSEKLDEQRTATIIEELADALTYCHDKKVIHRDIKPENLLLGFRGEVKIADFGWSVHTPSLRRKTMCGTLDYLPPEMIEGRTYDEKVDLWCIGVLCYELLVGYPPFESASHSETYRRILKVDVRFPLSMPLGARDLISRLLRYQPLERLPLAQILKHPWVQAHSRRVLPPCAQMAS

[15] = target: T4, Aurora kinase C (Homo sapiens); details: at 1 µM
[16] = target: Serine/threonine-protein kinase 10 (Homo sapiens) (UniProt O94804); details: at 0.1 µM
[17] = target: Serine/threonine-protein kinase 10 (Homo sapiens) (UniProt O94804); details: at 1 µM
[18] = target: T5, Mitogen-activated protein kinase kinase kinase kinase 2 (Homo sapiens) (UniProt Q12851); details: at 0.1 µM
T5 sequence (whole entry): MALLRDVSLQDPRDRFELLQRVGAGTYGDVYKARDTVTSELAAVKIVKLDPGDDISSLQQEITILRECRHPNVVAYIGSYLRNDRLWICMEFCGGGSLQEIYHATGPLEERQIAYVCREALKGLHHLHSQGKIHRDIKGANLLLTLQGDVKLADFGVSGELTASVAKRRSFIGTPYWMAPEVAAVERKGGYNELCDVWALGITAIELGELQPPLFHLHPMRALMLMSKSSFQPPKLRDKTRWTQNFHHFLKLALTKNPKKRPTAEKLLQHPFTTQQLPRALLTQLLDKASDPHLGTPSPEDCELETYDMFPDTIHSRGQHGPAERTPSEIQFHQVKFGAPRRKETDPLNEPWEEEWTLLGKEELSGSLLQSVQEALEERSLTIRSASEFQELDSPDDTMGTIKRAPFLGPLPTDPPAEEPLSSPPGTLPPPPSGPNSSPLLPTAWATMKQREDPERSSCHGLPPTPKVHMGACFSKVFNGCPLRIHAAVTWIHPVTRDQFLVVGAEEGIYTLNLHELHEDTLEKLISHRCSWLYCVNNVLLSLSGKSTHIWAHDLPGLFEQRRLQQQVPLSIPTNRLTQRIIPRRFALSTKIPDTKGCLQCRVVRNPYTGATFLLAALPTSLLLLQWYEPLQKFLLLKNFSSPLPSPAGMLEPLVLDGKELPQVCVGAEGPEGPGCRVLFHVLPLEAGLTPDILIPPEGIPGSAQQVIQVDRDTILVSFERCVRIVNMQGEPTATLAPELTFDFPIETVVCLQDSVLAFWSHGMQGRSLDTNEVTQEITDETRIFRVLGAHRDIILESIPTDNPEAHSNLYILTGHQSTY

[19] = target: T5, Mitogen-activated protein kinase kinase kinase kinase 2 (Homo sapiens); details: at 1 µM
[20] = target: Mitogen-activated protein kinase kinase kinase kinase 4 (Homo sapiens) (UniProt O95819); details: at 0.1 µM
Mitogen-activated protein kinase kinase kinase kinase 4 (Homo sapiens), sequence (O95819 2-1239 limits assumed): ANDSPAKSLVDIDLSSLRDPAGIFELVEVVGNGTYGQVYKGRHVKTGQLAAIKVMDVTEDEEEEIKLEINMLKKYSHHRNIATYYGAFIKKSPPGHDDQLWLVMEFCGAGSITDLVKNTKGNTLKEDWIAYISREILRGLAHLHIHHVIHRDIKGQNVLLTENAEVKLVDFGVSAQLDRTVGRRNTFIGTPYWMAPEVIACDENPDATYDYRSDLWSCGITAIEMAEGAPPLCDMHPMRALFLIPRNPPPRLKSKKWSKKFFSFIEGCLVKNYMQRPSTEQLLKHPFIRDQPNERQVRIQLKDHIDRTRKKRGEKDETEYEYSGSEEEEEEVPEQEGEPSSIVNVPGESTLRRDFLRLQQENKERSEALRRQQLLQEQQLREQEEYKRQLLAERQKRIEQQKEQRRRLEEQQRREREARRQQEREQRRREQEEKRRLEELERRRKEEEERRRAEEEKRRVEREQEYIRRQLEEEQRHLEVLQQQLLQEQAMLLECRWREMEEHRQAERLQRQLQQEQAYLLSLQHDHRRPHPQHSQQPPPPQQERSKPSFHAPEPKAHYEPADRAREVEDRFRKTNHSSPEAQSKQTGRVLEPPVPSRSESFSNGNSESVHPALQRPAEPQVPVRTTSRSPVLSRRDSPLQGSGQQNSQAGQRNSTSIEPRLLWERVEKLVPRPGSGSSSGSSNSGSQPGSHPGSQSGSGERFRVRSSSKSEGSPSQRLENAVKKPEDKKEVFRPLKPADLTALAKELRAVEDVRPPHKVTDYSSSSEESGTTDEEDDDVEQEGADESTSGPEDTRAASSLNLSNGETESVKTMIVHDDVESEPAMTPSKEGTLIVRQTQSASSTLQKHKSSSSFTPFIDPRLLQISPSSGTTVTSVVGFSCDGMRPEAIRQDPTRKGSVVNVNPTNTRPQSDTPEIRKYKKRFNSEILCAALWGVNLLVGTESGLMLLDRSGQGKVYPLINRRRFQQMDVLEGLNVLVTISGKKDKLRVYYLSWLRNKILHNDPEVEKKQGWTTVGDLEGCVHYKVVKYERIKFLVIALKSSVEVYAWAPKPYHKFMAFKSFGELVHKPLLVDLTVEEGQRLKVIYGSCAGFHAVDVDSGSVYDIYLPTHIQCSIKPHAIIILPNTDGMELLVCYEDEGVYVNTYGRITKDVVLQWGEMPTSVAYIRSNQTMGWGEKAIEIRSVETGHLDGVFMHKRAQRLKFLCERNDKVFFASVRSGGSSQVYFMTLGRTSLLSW

Non-receptor tyrosine-protein kinase TYK2 (Homo sapiens), sequence (P29597 whole entry): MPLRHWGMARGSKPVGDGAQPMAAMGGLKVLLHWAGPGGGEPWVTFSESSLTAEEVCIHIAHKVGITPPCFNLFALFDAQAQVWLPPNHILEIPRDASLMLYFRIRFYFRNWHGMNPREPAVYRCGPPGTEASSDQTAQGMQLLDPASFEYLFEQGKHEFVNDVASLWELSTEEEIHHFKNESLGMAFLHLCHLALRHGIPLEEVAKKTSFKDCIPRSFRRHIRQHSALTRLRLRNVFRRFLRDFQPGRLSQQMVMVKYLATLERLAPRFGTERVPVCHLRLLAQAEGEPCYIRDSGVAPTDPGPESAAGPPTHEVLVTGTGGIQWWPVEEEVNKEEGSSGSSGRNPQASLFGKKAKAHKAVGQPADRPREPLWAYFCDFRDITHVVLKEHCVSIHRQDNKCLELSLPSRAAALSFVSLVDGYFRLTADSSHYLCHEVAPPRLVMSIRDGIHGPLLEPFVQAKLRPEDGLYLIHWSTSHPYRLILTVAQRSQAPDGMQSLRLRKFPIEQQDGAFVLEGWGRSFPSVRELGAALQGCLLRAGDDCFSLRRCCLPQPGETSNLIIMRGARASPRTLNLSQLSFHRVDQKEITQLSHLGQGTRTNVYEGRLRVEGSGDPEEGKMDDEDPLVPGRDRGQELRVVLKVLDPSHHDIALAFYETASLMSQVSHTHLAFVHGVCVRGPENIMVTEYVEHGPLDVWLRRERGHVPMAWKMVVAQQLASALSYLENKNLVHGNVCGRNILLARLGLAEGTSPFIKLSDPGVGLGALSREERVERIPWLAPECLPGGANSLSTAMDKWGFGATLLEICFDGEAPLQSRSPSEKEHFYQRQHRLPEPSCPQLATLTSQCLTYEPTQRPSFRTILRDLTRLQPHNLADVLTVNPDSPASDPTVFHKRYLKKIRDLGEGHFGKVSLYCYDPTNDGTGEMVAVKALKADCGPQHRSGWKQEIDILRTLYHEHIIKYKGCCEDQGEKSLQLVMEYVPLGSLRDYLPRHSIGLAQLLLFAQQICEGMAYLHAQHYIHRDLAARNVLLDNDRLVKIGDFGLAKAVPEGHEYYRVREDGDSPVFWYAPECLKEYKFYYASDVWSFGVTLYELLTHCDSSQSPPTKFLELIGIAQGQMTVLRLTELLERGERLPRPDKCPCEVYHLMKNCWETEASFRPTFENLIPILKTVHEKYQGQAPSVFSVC
BDNF/NT-3 growth factors receptor (Homo sapiens), sequence (Q16620 32-822 limits assumed): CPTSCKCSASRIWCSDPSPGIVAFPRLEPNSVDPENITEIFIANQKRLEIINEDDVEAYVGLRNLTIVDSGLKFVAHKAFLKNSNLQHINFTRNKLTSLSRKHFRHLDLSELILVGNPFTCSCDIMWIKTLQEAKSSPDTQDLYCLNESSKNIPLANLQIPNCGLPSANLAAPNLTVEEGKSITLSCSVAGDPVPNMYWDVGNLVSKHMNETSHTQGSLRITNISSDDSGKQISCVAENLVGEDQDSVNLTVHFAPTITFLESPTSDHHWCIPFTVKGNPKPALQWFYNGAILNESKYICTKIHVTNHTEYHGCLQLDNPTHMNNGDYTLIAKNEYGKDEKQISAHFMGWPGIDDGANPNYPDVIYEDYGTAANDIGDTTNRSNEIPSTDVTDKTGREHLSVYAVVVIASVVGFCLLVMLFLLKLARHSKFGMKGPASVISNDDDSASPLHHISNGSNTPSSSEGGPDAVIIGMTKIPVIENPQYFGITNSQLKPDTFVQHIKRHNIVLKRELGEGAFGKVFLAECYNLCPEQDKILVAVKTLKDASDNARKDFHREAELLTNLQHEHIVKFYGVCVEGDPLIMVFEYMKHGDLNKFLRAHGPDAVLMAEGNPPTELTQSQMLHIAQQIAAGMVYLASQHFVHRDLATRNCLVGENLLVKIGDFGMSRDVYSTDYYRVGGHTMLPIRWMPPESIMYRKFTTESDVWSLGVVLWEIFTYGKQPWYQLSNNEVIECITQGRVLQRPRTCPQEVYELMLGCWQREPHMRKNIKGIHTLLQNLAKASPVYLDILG
High affinity nerve growth factor receptor (Homo sapiens), sequence (P04629 33-796 limits assumed): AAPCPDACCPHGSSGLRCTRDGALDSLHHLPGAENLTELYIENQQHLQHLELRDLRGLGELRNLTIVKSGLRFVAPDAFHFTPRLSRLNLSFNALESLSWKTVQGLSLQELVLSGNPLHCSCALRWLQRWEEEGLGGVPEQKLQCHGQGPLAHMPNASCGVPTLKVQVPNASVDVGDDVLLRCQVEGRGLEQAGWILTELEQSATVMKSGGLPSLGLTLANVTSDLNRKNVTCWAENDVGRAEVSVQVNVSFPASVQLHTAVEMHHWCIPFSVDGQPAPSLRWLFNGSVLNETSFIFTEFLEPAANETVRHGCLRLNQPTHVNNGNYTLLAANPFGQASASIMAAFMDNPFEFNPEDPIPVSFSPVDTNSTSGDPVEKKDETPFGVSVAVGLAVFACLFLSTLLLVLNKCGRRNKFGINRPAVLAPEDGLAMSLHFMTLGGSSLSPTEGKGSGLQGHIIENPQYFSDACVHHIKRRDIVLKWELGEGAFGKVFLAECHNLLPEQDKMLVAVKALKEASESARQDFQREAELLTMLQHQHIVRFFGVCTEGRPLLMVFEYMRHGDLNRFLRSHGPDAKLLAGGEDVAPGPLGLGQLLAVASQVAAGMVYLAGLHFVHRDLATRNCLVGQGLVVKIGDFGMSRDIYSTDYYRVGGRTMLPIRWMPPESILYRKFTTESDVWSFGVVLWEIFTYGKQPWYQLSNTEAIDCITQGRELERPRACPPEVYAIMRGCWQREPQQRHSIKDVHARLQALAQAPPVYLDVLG
NT-3 growth factor receptor (Homo sapiens), sequence (Q16288 32-839 limits assumed): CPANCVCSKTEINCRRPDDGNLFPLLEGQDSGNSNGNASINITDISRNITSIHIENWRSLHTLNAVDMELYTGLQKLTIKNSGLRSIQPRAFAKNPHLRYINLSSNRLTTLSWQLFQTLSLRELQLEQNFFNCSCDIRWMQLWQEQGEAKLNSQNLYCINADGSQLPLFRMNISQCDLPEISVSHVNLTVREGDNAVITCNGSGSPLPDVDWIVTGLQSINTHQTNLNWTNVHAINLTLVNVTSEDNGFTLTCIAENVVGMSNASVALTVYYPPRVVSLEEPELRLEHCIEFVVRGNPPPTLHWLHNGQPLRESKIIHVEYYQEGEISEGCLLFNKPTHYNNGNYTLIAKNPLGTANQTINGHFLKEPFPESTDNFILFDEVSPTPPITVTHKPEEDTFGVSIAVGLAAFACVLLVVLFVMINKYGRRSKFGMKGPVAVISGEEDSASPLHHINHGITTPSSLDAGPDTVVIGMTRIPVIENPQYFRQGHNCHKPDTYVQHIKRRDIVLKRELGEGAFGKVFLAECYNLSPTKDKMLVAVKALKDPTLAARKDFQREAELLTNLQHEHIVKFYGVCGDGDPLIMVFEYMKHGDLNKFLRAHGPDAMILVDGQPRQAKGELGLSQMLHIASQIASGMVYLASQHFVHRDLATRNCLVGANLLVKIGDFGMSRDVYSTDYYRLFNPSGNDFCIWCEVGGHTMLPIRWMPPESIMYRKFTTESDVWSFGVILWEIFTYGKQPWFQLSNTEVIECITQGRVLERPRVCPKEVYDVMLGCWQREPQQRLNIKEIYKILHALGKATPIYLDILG

Row | Compound | inhibition [1] [%] | inhibition [2] [%] | inhibition [3] [%] | inhibition [4] [%] | inhibition [5] [%] | inhibition [6] [%] | inhibition [7] [%] | inhibition [8] [%] | inhibition [9] [%] | inhibition [10] [%] | inhibition [11] [%] | inhibition [12] [%] | inhibition [13] [%] | inhibition [14] [%] | inhibition [15] [%] | inhibition [16] [%] | inhibition [17] [%] | inhibition [18] [%] | inhibition [19] [%] | inhibition [20] [%]
1 | NC(=O)c1cc(-c2ccc(F)cc2)cc(-c2ccncc2)c1N | -0.4 | 3.69 | 3.15 | 3.87 | 2.92 | 3.85 | 12.4 | -2.58 | 11.4 | 3.42 | 4.02 | 2.72 | 3.54 | -0.44 | -4.53 | 6.15 | 5.86 | 0.12 | 2.33 | 4.49
2 | COc1cccc(-n2cnc3c(N/N=C/c4ccncc4)ncnc32)c1 | 7.04 | 0.22 | 6.69 | 0.58 | 9.77 | -1.8 | 4.69 | 3.07 | 5.77 | -0.8 | 13 | 0.64 | 7.54 | 0.73 | -1.49 | 4.49 | 16.3 | 1.19 | 1.25 | 1.22
3 | CCS(=O)(=O)c1ccc(OC)c(Nc2ncc(-c3cccc(-c4ccccc4F)c3)o2)c1 | 26 | 7.74 | 39.2 | 7.3 | 39.5 | 5.11 | 31.2 | 1.51 | 3.52 | 0.79 | 15 | 3.23 | 3.48 | 0.45 | -0.17 | 2.05 | 15.4 | 1.69 | 2.38 | 2.34
4 | CNC(=O)c1cncc(/C=C/c2c(C)cccc2C)c1 | 0.47 | 0.05 | 0.22 | 0.47 | 1.16 | 5.71 | 35.6 | -0.15 | 5.33 | -1.77 | -0.78 | -3.36 | -3.06 | -3.26 | -9.54 | 1.24 | 10.3 | 0.91 | 4.59 | 4.81
5 | Nc1nccc(-c2c(-c3ccc(F)cc3)ncn2C2CCC(O)CC2)n1 (stereo not given) | -0.08 | 1.41 | 5.91 | 2 | 11.3 | 1.58 | 19.2 | -2.03 | -0.22 | -2.33 | 22 | -3.41 | 4.15 | -1.77 | -2.2 | -0.75 | 9.11 | 2.53 | 16.2 | 9.24
6 | NS(=O)(=O)c1ccc(N/N=C2\C(=O)Nc3ccc(C(=O)NCCCn4ccnc4)cc32)cc1 | 12 | 9.05 | 43.2 | 9.74 | 44.2 | 3.46 | 4.42 | -2.26 | 71.3 | 5.44 | 49.9 | 1.38 | 17.8 | 3.31 | 23.2 | 6.25 | 12.2 | 3.32 | 8.35 | 10.8
7 | O=C(Nc1n[nH]c2cc(-c3cc(F)ccc3F)ccc12)C1CC1 | 8.4 | 3.77 | 8.07 | 3.77 | 14 | 2.25 | 0.99 | -1 | 9.7 | 2.63 | 18.1 | 2.4 | 6.93 | 0.12 | 8.07 | 4.84 | 13.1 | 0.39 | 5.06 | 16.4
8 | CN(C)CCCNc1nccc(-c2c(-c3ccc(F)cc3)nn3cc(C(F)(F)F)ccc23)n1 | 2.77 | 4.65 | 0.51 | 2.89 | 2.21 | -0.89 | 0.21 | -7.47 | 8.76 | -2.9 | 6.4 | 0.91 | 6.92 | -1.31 | -0.03 | 2.34 | 7.46 | 4.09 | 7.36 | 5.21
9 | NS(=O)(=O)c1ccc(Nc2cc(-c3ccc(O)c(F)c3)n[nH]2)cc1 | 36.2 | 6.06 | 36.7 | 10.5 | 47.7 | -1.15 | -0.33 | 0.21 | 10 | -2.14 | 37.3 | 0.09 | 19.4 | -0.76 | 22.4 | -0.42 | 16.4 | 0.41 | 6.09 | 18.7
10 | Fc1ccc(-c2ncn(C3CCNCC3)c2-c2ccnc(Oc3ccc4c(c3)OCO4)n2)cc1 | 4.38 | 5.44 | 5.76 | 4.02 | 7.26 | 0.33 | 3.68 | -2.53 | 9.25 | 4.04 | 2.71 | 5.39 | 7.86 | 7.07 | 11.4 | 8.13 | 7.17 | 1.35 | 9.73 | 2.42
11 | CCC(=O)Nc1ccc(C)c(-c2ccc(C(=O)NCC3CC3)cc2)c1 | 4.19 | 2.75 | 2.88 | 2.19 | 2.2 | 2.71 | 1.4 | -2.17 | 8.22 | 1.72 | 4.11 | -0.16 | 3.49 | -1.01 | 3.82 | 1.74 | 5.36 | 0.41 | 1.16 | 4.98
12 | NC(=O)c1cc(-c2ccncc2)cc(-c2ccccc2)c1N | 1.84 | 2.94 | 3.86 | 3.19 | 4.68 | 45 | 76.1 | -3.77 | 10.8 | 2.73 | 6.63 | 3.91 | 4.94 | 1.71 | 5.08 | 6.67 | 9.99 | 0.27 | 0.97 | 11.9
13 | COc1cc(Nc2ncc3c(C)nc(-c4cccc(C(F)(F)F)c4)n3n2)cc(OC)c1OC | 7.83 | 4.54 | 16.5 | 4.76 | 11 | 3.45 | 16.6 | -1.61 | 14.4 | 2.65 | 36.2 | 4.06 | 14.4 | 1.2 | 11.3 | 6.36 | 12.5 | -0.1 | 7.98 | 11.3
